Reference: PubChem BioAssay (EPA / NIEHS)
Activity calls are given as the source filed them. The calls were made as follows: active = hit-call score of the fitted dose curve at least 0.9, where 1 is the maximum; inactive = score below 0.9.

Assay: ATG_MRE_CIS: Attagene CIS-FACTORIAL HepG2 Assay for human Metal Responsive Element (MRE) (AID 2282954)
Details: HepG2 MRE cis-reporter transcription, Attagene multiplex; actives raise or lower the signal
Description: ATG_CIS is a cell-based, multiplexed-readout assay that uses HepG2, a human liver cell line, with measurements taken at 24 hours after chemical dosing in a 24-well plate.ATG_MRE_CIS is one of 52 assay component(s) measured or calculated from the ATG_CIS assay. It is designed to make measurements of mRNA induction, a form of inducible reporter, as detected with fluorescence intensity signals by Reverse transcription polymerase chain reaction (RT-PCR) and Capillary electrophoresis technology.Data from the assay component ATG_MRE_CIS was analyzed into 1 assay endpoint. This assay endpoint, ATG_MRE_CIS, was analyzed with bidirectional fitting relative to DMSO as the negative control and baseline of activity. Using a type of inducible reporter, measures of mRNA for gain or loss-of-signal activity can be used to understand the reporter gene at the transcription factor-level as they relate to the gene MTF1. Furthermore, this assay endpoint can be referred to as a primary readout, because this assay has produced multiple assay endpoints where this one serves a reporter gene function. To generalize the intended target to other relatable targets, this assay endpoint is annotated to the dna binding intended target family, where the subfamily is zinc finger.
Human liver HepG2 cells are transiently transfected with multiple reporter transcription units (MRTUs) in 6-well plates using FuGene 6 reagent (Roche; 3 ml FuGene/1 mg DNA). The MRTU constructs are regulated by a cis-regulating element (promoter). […] A major difference between the CIS and TRANS system is that in CIS activities of endogenous TFs are measured, whereas the TRANS assay evaluates changes in activities of exogenous, chimeric NR-Gal4 proteins. […] At the end of 24 hour incubation, total RNA was isolated using TriZol reagent (Invitrogen). The isolated RNA is then reverse-transcribed using oligo(dT) primer and Mo-MLV reverse transcriptase (Invitrogen) with DNAse I (Ambion) treatment for 30 min. The one-tenth of the produced cDNA was amplified by PCR using Taq DNA polymerase (Invitrogen) and two reporter sequence-specific primers. The PCR products were fluorescently labeled by primer extension with 6-arboxyfluorescein (6-FAM) 5'-labeled reporter sequence-specific primer (2 min at 95 C, 20 s at 68 C and 10 min at 72 C) and these products were digested with 5U of HpaI (New England Biolabs) for 2h at 37 C. The fragments were purified using Qiaquick PCR columns (Qiagen), analyzed on an ABI 3130xL genetic analyzer (Applied Biosystems) with peak positions identified by using a set of X-rhodamine (ROX)-labeled MapMarker1000 molecular weight standards (BioVentures). The raw capillary electrophoresis data was processed using Attagraph software (Attagene).

| Structure (SMILES) | outcome | AC50 |
| --- | --- | --- |
| CC(O)C1CCCCC1 (stereo not given) | inactive |  |
| CCCC[O][Al]([O]CCCC)[O]CCCC | inactive |  |
| O=C(O)COCC(=O)O | inactive |  |
| CC1(C)C2=CCCC(C)(C)[C@]23CC[C@H]1C3 |  | 100 µM (active) |
| CC(C)c1ccccc1O | inactive |  |
| Cc1cc(C)nc(NS(=O)(=O)c2ccc(N)cc2)n1 | inactive |  |
| CC(=O)c1ccccn1 | inactive |  |
| COC(=O)c1cccnc1 | inactive |  |
| CCCCCCCC(=O)OCCCCCC | inactive |  |
| Cc1ccc(OC(=O)c2ccccc2O)cc1 | inactive |  |
| Brc1ccc(Br)c(Br)c1 | inactive |  |
| C[C@H]1C[C@@H](O)CC(C)(C)C1 | inactive |  |
| C[Si](C)(C)O[Si](C)(C)C | inactive |  |
| CCc1ccc(O)c(OC)c1 | inactive |  |
| CN(C)c1cccc(O)c1 | inactive |  |
| Cc1[nH]c(=O)c(C#N)cc1-c1ccncc1 | inactive |  |
| O=c1c(O)c(-c2ccc(O)cc2)oc2cc(O)cc(O)c12 | inactive |  |
| CCOc1ccc(NC(=O)CC(C)=O)cc1 | inactive |  |
| CC/C=C\CC/C=C/CO | inactive |  |
| Cc1ccc(C)o1 | inactive |  |

| Structure (SMILES) | outcome | AC50 |
| --- | --- | --- |
| O=C1OC(=O)c2c(Cl)c(Cl)c(Cl)c(Cl)c21 | inactive |  |
| C=C1CC[C@H](O)C/C1=C/C=C1\CCC[C@]2(C)[C@@H]([C@H](C)/C=C/[C@H](C)C(C)C)CC[C@@H]12 | inactive |  |
| CCc1cc(C(C)(C)C)c(O)c(C(C)(C)C)c1 | inactive |  |
| c1ccc(CCc2ccccc2)cc1 | inactive |  |
| C#CC(C)N(C)C(=O)Nc1ccc(Cl)cc1 (stereo not given) | inactive |  |
| COC(C)(C)CCCC(C)CC=O (stereo not given) | inactive |  |
| CC(=O)O[C@@H]1CC2CCC1(C)C2(C)C (stereo not given in full) | inactive |  |
| c1ccc(Oc2ccccc2)cc1 | inactive |  |
| C=C(C#N)C(=O)OCC | inactive |  |
| CC1(C)C(=O)N(Cl)C(=O)N1Br | inactive |  |
| OCCOCCN1CCN(C2=Nc3ccccc3Sc3ccccc32)CC1 |  | 71.7 µM (active) |
| C[C@@H]1CCN(C(=O)[C@H](CCCN=C(N)N)NS(=O)(=O)c2cccc3c2NC[C@H](C)C3)[C@@H](C(=O)O)C1 | inactive |  |
| COS(=O)(=O)O | inactive |  |
| COc1ccc(CCO)cc1 | inactive |  |
| O=[N+]([O-])c1ccc(O)cc1C(F)(F)F |  | 61.1 µM (active) |
| OC[C@H]1O[C@@H](Oc2ccc(O)cc2)[C@H](O)[C@@H](O)[C@@H]1O | inactive |  |
| Nc1ccc2cc(S(=O)(=O)O)cc(O)c2c1N=Nc1ccccc1C(F)(F)F | inactive |  |
| CCCCCCCC/C=C\CCCCCCCC(=O)OCC | inactive |  |
| CCC(=O)OCCOc1ccccc1 | inactive |  |
| CC1(C)O[C@@H]2[C@@H](CO[C@@]3(COS(N)(=O)=O)OC(C)(C)O[C@@H]23)O1 | inactive |  |
